High-throughput results as filed in PubChem.
Sampled rows, rich in hits. Any-hit rate of the full collection: about 12%.
L3MBTL1 inh – blocks human L3MBTL1; Q9Y468; AlphaScreen L3MBTL1–H3K9me1 peptide binding; Potency, µM (top dose mostly 57.1 µM), for inactives: at the top dose activity, negative = inhibition, most hits filed as inhibitors; hit rate 0.66% among 230,000; note: % is set by controls: 0 for no effect and ±100 for the full control effect; nearly all actives have a fitted effect of over 60% in size
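L3MBTL1 50 nM + b-AHA-H3(1-15)K9me1 75 nM, 30 min RT; compound added, 30 min RT; streptavidin donor/Ni-chelate acceptor beads 10 ug/mL each final, 30 min RT dark; AlphaScreen read.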
HP1b chromo inh – blocks HP1-beta chromodomain binding to methylated histone tails; hit rate 0.56% among 390,000; Potency, µM (doses to about 114 µM), for the others: top-dose activity change, negative = inhibition, most hits filed as inhibitors; AlphaScreen HP1-beta / biotin-H3K9me3 peptide binding; P83916; note: nearly all actives have a fitted effect of over 70% in size
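AlphaScreen: HP1-beta (50 nM) preformed 30 min with biotin-H3(1-18)K9me3 peptide (50 nM) in PBS pH 7.4, 0.01% Tween-20. Compound added for 30 min at RT, then streptavidin donor/nickel chelate acceptor beads (10 ug/mL) for 30 min.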
BAZ2B inh – inhibitors of human BAZ2B bromodomain | Q9UIF8 | AlphaScreen BAZ2B-H3K14Ac peptide displacement | Potency, µM (top dose mostly 114 µM), without a hit: at the highest dose activity change, negative = inhibition, actives largely listed as inhibitors | hit rate 4.4% among 360,000 | AID 504333; note: % is set by controls: 0 for no effect and ±100 for the full control effect; nearly all actives have a fitted effect of over 60% in size
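Inhibition is scored as reduced AlphaScreen emission. The BAZ2B/b-H3(5-23)K14Ac complex (50 nM each) in PBS pH 7.4, 0.01% Tween-20 meets compound (up to 110 uM) for 30 min at RT before bead addition.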
Sfp PPTase inh – inhibitors of Bacillus subtilis Sfp phosphopantetheinyl transferase; AID 1490; Biochemical Sfp PPTase activity, qHTS; hit rate 3.5% among 310,000; Potency, µM, without a hit: largest response in the series, negative = inhibition, most hits filed as inhibitors; Q9F4F7;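 note: the enzyme is Sfp with the accession as filed and its product quenches rhodamine fluorescence; 0% = enzyme reaction without inhibitor and -100% = no enzyme wells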
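Sfp 15 nM + cpd, 15 min RT; start w/ rhodamine-CoA 5 uM, BHQ-2-YbbR 12.5 uM (final); 50 mM Hepes pH 7.6, 10 mM MgCl2, 0.01% NP-40, 0.01% BSA; read 525/598 nm at 0 and 30 min.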
JMJD2A Tudor – blocks the human JMJD2A Tudor domain. O75164. AlphaScreen JMJD2A-Tudor / H3K4me3 peptide binding. Potency, µM (top dose mostly 114 µM), for the others: at the top dose activity change, negative = inhibition, most hits filed as inhibitors. hit rate 4.4% among 390,000; note: % is set by controls: 0 for no effect and ±100 for the full control effect; nearly all actives have a fitted effect of over 50% in size
G9a inh – inhibitors of human histone lysine methyltransferase G9a | Q96KQ7 | G9a H3K9 monomethylation, AlphaScreen, 2 h | Potency, µM (series often up to 102 µM), inactives show at the highest dose activity, negative = inhibition, usual class: inhibitors | hit rate 8.8% among 350,000; note: % is set by controls: 0 for no effect and ±100 for the full control effect; nearly all actives have a fitted effect of over 75% in size
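G9a (20 nM) preincubated 15 min RT with compounds, then 500 nM biotinylated H3K9 peptide and 20 uM SAM added; 2 h RT reaction. Monomethyl-H3K9 product detected by AlphaScreen with anti-H3K9me1 antibody, streptavidin donor and anti-rabbit IgG acceptor beads.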
Active calls of the source: *; ? = inconclusive; . = not tested or not shown; ! = not confirmed by another sample; [ ] = another dose, or the depositor's remark. Calls come from the whole dose curve; as a rule, active = well fitted curve in the direction sought with a large enough effect; inconclusive = small, poorly fitted or top-dose-only effect, or another doubt; inactive = no such curve, though single readings can be large; an effect the other way counts as inactive or inconclusive. Potency is the fitted concentration of half-maximal effect.

SMILES	L3MBTL1 inh	HP1b chromo inh	BAZ2B inh	Sfp PPTase inh	JMJD2A Tudor	G9a inh
CC(NC(=O)c1ccc2nc(CCc3ccccc3)oc2c1)c1ccccc1 (stereo not given)	.	26%[57 µM]	3%	.	-1%	17%[59 µM]
O=C1c2ccccc2C(O)(c2ncc[nH]2)N1C1CCCCC1 (stereo not given)	5%	17%	-7%	-17%	?	20µM*
Oc1ccc(/C=N/N=C(c2ccccc2)c2ccccc2)c(O)c1O	3.5µM*	45µM*	25µM*	2.8µM*	56µM*	1.4µM*
COC(=O)[C@@H]1[C@@H](C)N(CCc2cc(OC)c(OC)c(OC)c2)C(=O)N[C@H]1c1ccccc1	.	.	.	-14%	.	.
O=C1c2ccccc2C(O)(c2ccccc2)N1CCc1ccccc1 (stereo not given)	-3%	41%	0%	7%	-7%	26%
CC(C(=O)O)n1c2ccccc2c2cnn(C)c(=O)c21 (stereo not given)	.	40%	-6%	3%	-5%	45µM*
O=C(Nc1cccc(S(=O)(=O)N2CCOCC2)c1)c1ccccn1	.	22%	?	5%	-17%	25µM*
O=C1Nc2cc(C(=O)NCCN3CCCCCC3)ccc2S/C1=C\c1ccccc1	.	-13%	?	40µM*	?	45µM*
CC(C#N)N1CCN(S(=O)(=O)c2ccc3c(c2)CCC3)CC1 (stereo not given)	-2%	45%	1%	.	1%	16%[12.7 µM]
CCC(C)NC(=O)CSc1nnc(-c2ccc(C)cc2)c(-c2ccc(C)cc2)n1 (stereo not given)	.	16%	-2%	.	-12%	-8%[59 µM]
CCC(CC)n1c(C)cc(=O)n1C(CC)CC	.	40%	.	.	-8%	.
CCC(=O)/C=C1/Sc2ccccc2N1CC	-3%	-14%	-9%	28µM*	?	8.9µM*
CN=C1S/C(=C\c2ccc(N3CCOCC3)cc2C)C(=O)N1C	1%	13%	-4%	3%	-12%	-13%[59 µM]
C=CCn1c(C(CCCC)CC(O)COCC(C)C)n[nH]c1=S (stereo not given)	-5%	48%	-24%	?	40µM*	32µM*
COC(=O)c1c(NC(=O)CSc2nnc(-c3ccco3)n2C)sc(C)c1C	-5%	?	-9%	4%	79µM*	-13%[59 µM]
Cc1c(Cc2ccc3c(c2)OCO3)sc(NC(=O)C2CC2)c1C(N)=O	.	-23%	-33%	20µM*	?	3.5µM*
COc1cc(/C=C/c2ccc3cccc(OC)c3n2)c(O)c([N+](=O)[O-])c1	-6%	36%	-12%	1%	-2%	-33%
Cc1cccc(C)c1NC(=O)CSc1nc(C2CC2)nc2ccccc12	.	1%	9%	-11%	-4%	-7%
O=S(=O)(NCc1ccco1)c1ccc(S(=O)(=O)N2CCCC2)cc1	45%	8%	?	3.2µM*	-11%	.
CCCn1c(C)nc2c(N(C)CCN(C)C)nc(C)nc21	.	.	.	17%	.	.
Cc1ccc(C(=O)CC2(O)C(=O)N(C)c3ccccc32)s1 (stereo not given)	-23%	47%	-10%	?	3%	45µM*
Cc1ccc(NC(=O)CSc2nccn2Cc2ccco2)c(C)c1	.	16%	-38%	-7%	-2%	.
Cc1cc(Nc2ccccc2)c2c([N+](=O)[O-])c(C)cc(C)c2n1	?	40µM*	32µM*	-4%	25µM*	22µM*
CCC(C(=O)NC1CCCC1)N(Cc1ccco1)C(=O)CNS(=O)(=O)c1ccccc1 (stereo not given)	.	3%	7%	7%	-14%	-7%
N#C/C(=C/c1ccc(O)c(O)c1)C(=O)OC/C=C/c1ccccc1	.	.	.	20%	.	1.6µM*
CCOCCn1c(SCCCc2ccccc2)nc2c1c(=O)[nH]c(=O)n2C	2%	-21%	-2%	6%	?	9%[59 µM]
O=c1c(O[C@@H]2O[C@H](CO)[C@@H](O)[C@H](O)[C@H]2O)c(-c2ccc(O)cc2)oc2cc(O)cc(O)c12	0%	20%	.	5%	-15%	.
COc1ccc(NC(=S)N2CCN(C(=O)c3ccco3)CC2)c(OC)c1	-8%	-17%	5%	40µM*	-10%	?
CCOc1ccc(Cc2n[nH]c(=S)n2Cc2ccccc2)cc1	-13%	-10%	-38%	2%	45µM*	1.1µM*
